Pf growth 48h: P. falciparum growth inhibition at 48 hours (one generation). hit rate 5.9% among 310,000. Potency, µM (titrated, usually from 28.7 µM), actives largely listed as inhibitors. P. falciparum luciferase growth in erythrocytes, 48 h
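A one-generation exposure of luciferase-tagged malaria parasites in RPMI 1640/Albumax erythrocyte culture, 37 C and 5% CO2. Inhibition is inferred from decreased luminescence after adding detection reagent.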
Lassa entry inh: blocks Lassa virus binding to or entry into cells | Potency, µM (doses to about 37.9 µM), actives largely listed as inhibitors | hit rate 1.2% among 300,000 | Lassa virus pseudotype entry inhibition, cell reporter; calls by dose curve; tested in HEK293 cells; also: nearly all actives have a fitted effect of over 50% in size
Shiga inhibitor: Shiga toxin inhibition | Vero cells, Shiga toxin protein synthesis inhibition reporter | inhibition, % at 38.7 µM | hit rate 9.2% among 290,000 | AID 2315; in the data active = inhibition mostly above about 28%, no sharp cut-off; inactive = mostly below about 43%
Cycloheximide cs: counter-screen for Shiga toxin inhibitors: cycloheximide protein synthesis inhibition; max response, %; AID 2314; hit rate 12% among 300,000; cell reporter, cycloheximide protein synthesis inhibition counterscreen; in the data active = max response mostly above about 13%, no sharp cut-off; inactive = mostly below about 14%; also: read at 38.3 µM for the half of the compounds with a filed dose
MARV entry inh: inhibitors of Marburg virus binding or cell entry; AID 540276; hit rate 1.8% among 300,000; Potency, µM (top dose mostly 37.8 µM), usual class: inhibitors; Marburg virus pseudotyped entry inhibition, cell reporter; calls by dose curve; tested in HEK293 cells
Pf growth 96h: P. falciparum growth inhibition at 96 hour, primary screen for plastid delayed-death inhibitors. Potency, µM (series often up to 28.7 µM), usual class: inhibitors. AID 504834. hit rate 6.9% among 320,000. P. falciparum luciferase reporter growth, 96 h
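Erythrocytes infected with luciferase-expressing P. falciparum were dispensed at 2% hematocrit and 0.05% parasitemia (final), then incubated with compounds 96 hours at 37 C in 5% CO2. Luminescence after detection reagent addition reported growth.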
Each line names hits and unclear results; the compound was inactive in the other large screens. An excerpt weighted towards active compounds, which were near 19% of everything screened. Unless noted, calls follow the shape of the dose curve; as a rule, active = well fitted inhibition curve with a large enough effect; inconclusive = small, poorly fitted or top-dose-only effect, or another doubt; inactive = no such curve, though single readings can be large or run the other way.

COc1ccc(N=NC2=C(O)CC(C)(C)CC2=O)c(OC)c1	Shiga inhibitor 53.3
COc1ccccc1/C=N/NC(=O)c1csc(C)c1C	Shiga inhibitor 39.4, Cycloheximide cs 15.4
Cc1ccsc1C(=O)OCC(=O)N1CCc2ccccc2C1	Shiga inhibitor 115, Cycloheximide cs 45
CCc1ccc(NC(=O)/C(C#N)=C\c2ccc(OC)c(C(=O)O)c2)cc1	none
Cc1nc(-c2ccc(NC(=O)c3ccccc3Br)cc2)cs1	Lassa entry inh inconclusive, Shiga inhibitor 57.3, Cycloheximide cs 54.6, MARV entry inh inconclusive
COC(=O)CN(C)C(=O)c1ccc2nc(Cc3cccc(Cl)c3)oc2c1	Cycloheximide cs 50.8, Pf growth 96h inconclusive (no result: Lassa entry inh, Shiga inhibitor, MARV entry inh)
COc1ccc(/C=C/c2ccc3ccccc3[n+]2C)cc1OC	Pf growth 48h 1.2µM, Shiga inhibitor 71, Cycloheximide cs 44 (no result: Lassa entry inh, MARV entry inh)
Cc1ccnc(NCc2ccc(Br)cc2)c1	Shiga inhibitor 34.6, Cycloheximide cs 38.4 (no result: Lassa entry inh, MARV entry inh)
NC(=O)C1CCN(C(=O)CCNS(=O)(=O)c2cc(Br)cnc2N)CC1	none (no result: Lassa entry inh, MARV entry inh)
Cc1cccc(OCC(=O)NCc2ccccc2)c1	Pf growth 96h 9.3µM
O=C(O)CCc1ccc(-c2ccc(Br)cc2)n1NC(=O)c1ccc([N+](=O)[O-])cc1	none (no result: Lassa entry inh, MARV entry inh)
COc1ccc(CN2CCN(Cc3cc(=O)oc4cc(C)ccc34)CC2)c(OC)c1OC	Pf growth 48h inconclusive, MARV entry inh 14µM, Pf growth 96h 9.3µM
CCC1(c2ccccc2)NC(=O)N(C)C1=O (centres undefined)	none (no result: Lassa entry inh, MARV entry inh)
COC(=O)c1ccccc1NC(=S)N1CCN(c2ccc(OC)cc2)CC1	none (no result: Lassa entry inh, MARV entry inh)
Cc1ccc2nc(-c3cccc(NC(=O)c4ccc(Br)o4)c3)oc2c1	none (no result: Pf growth 48h, Shiga inhibitor, Cycloheximide cs, Pf growth 96h)
COc1ccc(/C=N\Nc2ccccc2[N+](=O)[O-])c(C(=O)O)c1OC	Shiga inhibitor 88, Cycloheximide cs 50 (no result: Lassa entry inh, MARV entry inh)
NNc1nc(Nc2ccc([N+](=O)[O-])cc2)nc(N2CCCCCC2)n1	Pf growth 48h 4.15µM (no result: Lassa entry inh, MARV entry inh)
CCOC(=O)c1ccc(NC(=O)c2cnccn2)cc1	Cycloheximide cs 20, Pf growth 96h inconclusive
c1cncc(Nc2nc(-c3ccncc3)cs2)c1	MARV entry inh inconclusive (no result: Pf growth 96h)
COc1cc2nc(Nc3cccc(F)c3)nc(N)c2cc1OC	Pf growth 48h 0.41µM, Lassa entry inh inconclusive, MARV entry inh inconclusive, Pf growth 96h inconclusive
Cc1cn2c(=O)cc(COC(=O)c3ccc(NC(=O)COc4ccccc4C)cc3)nc2s1	none (no result: Pf growth 48h, Shiga inhibitor, Cycloheximide cs, MARV entry inh, Pf growth 96h)
O=S(=O)(/C=C/c1ccccc1)N1CCN(c2ccccc2)CC1	MARV entry inh inconclusive
Cc1ccc(OCC(=O)Nc2ccc3c(c2)nc2n3CCOC2)cc1	Pf growth 48h inconclusive
Cc1ccc2c(CC(=O)Nc3nc(C)cs3)coc2c1	Cycloheximide cs 20
NC(=O)c1ccsc1NC(=O)COC(=O)CSc1ccc(Cl)cc1	none
CC(C)OC(=O)CSc1nc(N)c(C#N)c(-c2ccco2)c1C#N	Pf growth 48h inconclusive, Pf growth 96h inconclusive
CCN1C(=O)[C@@H]2[C@@H](c3ccc(-c4ccc5c(c4)OCO5)c(OC)c3)N3CCCC[C@@]3(C(=O)OC)[C@@H]2C1=O	Pf growth 48h 4.65µM, Pf growth 96h 11.7µM (no result: Lassa entry inh, Shiga inhibitor, Cycloheximide cs, MARV entry inh)
O=C(O)C1=C(C(=O)Nc2cc(C(F)(F)F)ccc2Cl)CCCC1	Pf growth 96h inconclusive
Cc1cc(C)c2c(n1)nn1c(N3CCN(c4ccccn4)CC3)cc(C)nc21	Pf growth 96h 3.3µM (no result: Lassa entry inh)
Cc1c(CCOC(=O)CC23CC4CC(CC(C4)C2)C3)sc[n+]1CC(=O)c1ccccc1	Pf growth 48h 13µM (no result: Lassa entry inh, MARV entry inh)
O=C(C1CCCN(S(=O)(=O)c2ccc(Br)s2)C1)N1CCN(c2ccccc2)CC1 (centres undefined)	Pf growth 48h 8.3µM, Lassa entry inh inconclusive, MARV entry inh inconclusive
Oc1cc(O)cc(/C=C/c2ccc(O)c(O)c2)c1	Lassa entry inh 4.1µM, MARV entry inh inconclusive
